Among the data in PubChem BioAssay (EPA / NIEHS) are AC50 and outcome values, retold here.

Where “and” joins values, the source holds several entries; their conditions need not be identical. Identical values can stand only once. Records with an inconclusive call do not appear. Calls of active or inactive are those of the source. How the source made its calls, unless noted: active means hit-call score of the fitted dose curve at least 0.9, where 1 is the maximum; inactive means score below 0.9.

Read-out in assay [1]: Pyruvate Dehydrogenase Kinase 4 (PDK4), PDK4 (gene 5166)
Description: LTEA_HepaRG_PDK4: Life Technologies and Expression Analysis (LTEA) Assay for Pyruvate Dehydrogenase Kinase 4 (PDK4) using HepaRG (AID 2283525). The following applies: mRNA level, 48 h; actives raise or lower the signal. The gist of the method: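 HepaRG (human liver line), 48 h chemical exposure, 8-pt half-log CRC top 100 uM, 0.5% DMSO vehicle, duplicates. Readout: TaqMan qRT-PCR of PDK4 mRNA, housekeeping-normalized; gain/loss fit relative to DMSO baseline.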

Read-out in assay [2]: NAD(P)H dehydrogenase [quinone] 1 (NQO1), NQO1 (gene 1728)
Description: LTEA_HepaRG_NQO1: Life Technologies and Expression Analysis (LTEA) Assay for NAD(P)H dehydrogenase [quinone] 1 (NQO1) using HepaRG (AID 2283526). The following applies: mRNA level, 48 h; actives raise or lower the signal. The method in brief: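 In this assay, gene expression is read by qRT-PCR after 48 h exposure of HepaRG cells to eight concentrations (max 100 uM, half-log) in 0.5% DMSO. Each chemical runs in duplicate, and activity is scored relative to vehicle.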

Read-out in assay [3]: succinate dehydrogenase complex iron sulfur subunit B (SDHB), SDHB (gene 6390)
Description: LTEA_HepaRG_SDHB: Life Technologies and Expression Analysis (LTEA) Assay for succinate dehydrogenase complex iron sulfur subunit B (SDHB) using HepaRG (AID 2283528). Particulars: mRNA level, 48 h; actives raise or lower the signal. The gist of the method: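 HepaRG cells (~100,000/well, plated 48 h) exposed in duplicate for 48 h in serum-free induction medium to 8-point half-log series from 100 uM in 0.5% DMSO; mRNA by qRT-PCR normalised to ACTB, GAPDH, POLR2A; bidirectional fit versus DMSO.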

Read-out in assay [4]: Signal transducer and activator of transcription 3 (Homo sapiens) (UniProt P40763)
Description: LTEA_HepaRG_STAT3: Life Technologies and Expression Analysis (LTEA) Assay for Signal transducer and activator of transcription (STAT3) using HepaRG (AID 2283529). Particulars: mRNA level, 48 h; actives raise or lower the signal. The gist of the method:
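HepaRG, 48 h exposure, 8-pt half-log series (top 100 uM), 0.5% DMSO vehicle, duplicates. Readout: STAT3 transcript by Fluidigm qRT-PCR, housekeeping-normalized; bidirectional fit vs DMSO baseline.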

Read-out in assay [5]: solute carrier (SLCO1B1), SLCO1B1 (gene 10599)
Description: LTEA_HepaRG_SLCO1B1: Life Technologies and Expression Analysis (LTEA) Assay for solute carrier (SLCO1B1) using HepaRG (AID 2283530). The following applies: mRNA level, 48 h; actives raise or lower the signal. The gist of the method: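 HepaRG, serum-free induction medium, 48 h dosing, 8-pt half-log from 100 uM, 0.5% DMSO vehicle, duplicates. Readout: SLCO1B1 mRNA, qRT-PCR, ACTB/GAPDH/POLR2A normalization; up or down fit vs DMSO.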

Read-out in assay [6]: sulfotransferase 2A1 (SULT2A1), SULT2A1 (gene 6822)
Description: LTEA_HepaRG_SULT2A1: Life Technologies and Expression Analysis (LTEA) Assay for sulfotransferase 2A1 (SULT2A1) using HepaRG (AID 2283531). Particulars: mRNA level, 48 h; actives raise or lower the signal. The method in brief:
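Transcript levels of SULT2A1, quantified by qRT-PCR and normalized to three housekeeping genes, serve as the readout. Human HepaRG cultures receive test chemicals for 48 h at up to 100 uM in half-log steps, with 0.5% DMSO vehicle.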

Read-out in assay [7]: Transforming Growth Factor (TGFA), TGFA (gene 7039)
Description: LTEA_HepaRG_TGFA: Life Technologies and Expression Analysis (LTEA) Assay for Transforming Growth Factor (TGFA) using HepaRG (AID 2283532). The following applies: mRNA level, 48 h; actives raise or lower the signal. The gist of the method:
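qRT-PCR read-out of TGFA transcript, normalized to three housekeeping genes, fitted bidirectionally against 0.5% DMSO baseline. Human HepaRG cultures received chemicals for 48 h at eight half-log concentrations, top 100 uM.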

Read-out in assay [8]: Transforming Growth Factor (TGFB1), TGFB1 (gene 7040)
Description: LTEA_HepaRG_TGFB1: Life Technologies and Expression Analysis (LTEA) Assay for Transforming Growth Factor (TGFB1) Transporter using HepaRG (AID 2283533). The following applies: mRNA level, 48 h; actives raise or lower the signal. The method in brief: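 HepaRG, 48 h post-plating, switched to serum-free induction medium; chemicals 100 uM top, half-log, 8 pts, 0.5% DMSO, dup; 48 h exposure; RNA → Fluidigm TaqMan qRT-PCR; norm ACTB/GAPDH/POLR2A; bidirectional fit vs DMSO.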

Read-out in assay [9]: TIMP1, TIMP1 (gene 7076)
Description: LTEA_HepaRG_TIMP1: Life Technologies and Expression Analysis (LTEA) Assay for TIMP1 using HepaRG (AID 2283534). Particulars: mRNA level, 48 h; actives raise or lower the signal. The gist of the method: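 Readout is TIMP1 mRNA level measured by qRT-PCR and normalized to three housekeeping genes. Human HepaRG cells were treated for 48 h in duplicate at eight concentrations up to 100 uM (0.5% DMSO); gain or loss fitted against DMSO.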

Read-out in assay [10]: Tumor necrosis factor receptor 1 (TNFRSF1A), TNFRSF1A (gene 7132)
Description: LTEA_HepaRG_TNFRSF1A: Life Technologies and Expression Analysis (LTEA) Assay for Tumor necrosis factor receptor 1 (TNFRSF1A) using HepaRG (AID 2283535). Particulars: mRNA level, 48 h; actives raise or lower the signal. The method in brief:
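Read-out is TNFRSF1A transcript level by TaqMan qRT-PCR, normalized to three housekeeping genes, scored as gain or loss of signal versus 0.5% DMSO. Human HepaRG cells received test chemicals for 48 h at up to 100 uM (half-log series).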

Read-out in assay [11]: Thyroid Hormone Responsive (THRSP), THRSP (gene 7069)
Description: LTEA_HepaRG_THRSP: Life Technologies and Expression Analysis (LTEA) Assay for Thyroid Hormone Responsive (THRSP) using HepaRG (AID 2283536). Particulars: mRNA level, 48 h; actives raise or lower the signal. The method in brief:
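qRT-PCR read-out (Fluidigm TaqMan), housekeeping-normalized (ACTB/GAPDH/POLR2A). HepaRG, 48 h chemical exposure, 8-pt half-log series from 100 uM in 0.5% DMSO, duplicates. Bidirectional curve fit vs 0.5% DMSO baseline.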

Read-out in assay [12]: Cellular tumor antigen p53 (Homo sapiens) (UniProt P04637)
Description: LTEA_HepaRG_TP53: Life Technologies and Expression Analysis (LTEA) Assay for Tumor Protein P53 (TP53) using HepaRG (AID 2283537). The following applies: mRNA level, 48 h; actives raise or lower the signal. The method in brief: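 Differentiated HepaRG cells in serum-free induction medium exposed 48 h in duplicate to 8 half-log concentrations, top 100 uM, 0.5% DMSO. TP53 mRNA by TaqMan qRT-PCR (Fluidigm), normalized to ACTB, GAPDH, POLR2A; fitted bidirectionally versus DMSO.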

Read-out in assay [13]: UDP glucuronosyltransferase (UGT1A1), UGT1A1 (gene 54658)
Description: LTEA_HepaRG_UGT1A1: Life Technologies and Expression Analysis (LTEA) Assay for UDP glucuronosyltransferase (UGT1A1) using HepaRG (AID 2283538). Particulars: mRNA level, 48 h; actives raise or lower the signal. The gist of the method:
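mRNA induction or loss of UGT1A1, by TaqMan qRT-PCR, in duplicate HepaRG wells after 48 h exposure to half-log dilutions topping at 100 uM; DMSO (0.5%) served as baseline.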

Read-out in assay [14]: UDP glucuronosyltransferase (UGT1A6), UGT1A6 (gene 54578)
Description: LTEA_HepaRG_UGT1A6: Life Technologies and Expression Analysis (LTEA) Assay for UDP glucuronosyltransferase (UGT1A6) using HepaRG (AID 2283539). The following applies: mRNA level, 48 h; actives raise or lower the signal. The method in brief:
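HepaRG, 48 h post-plating switch to serum-free induction medium; chemical 48 h, 100 uM top, half-log x8, duplicate, 0.5% DMSO. Phenobarbital 1mM induction control. UGT1A6 mRNA by TaqMan qRT-PCR; gain/loss fit vs DMSO.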

Read-out in assay [15]: X-box binding protein 1 (XBP1), XBP1 (gene 7494)
Description: LTEA_HepaRG_XBP1: Life Technologies and Expression Analysis (LTEA) Assay for X-box binding protein 1 (XBP1) using HepaRG (AID 2283540). The following applies: mRNA level, 48 h; actives raise or lower the signal. The gist of the method:
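Transcript levels of XBP1, measured by qRT-PCR and normalised to three housekeeping genes, were fitted bidirectionally relative to 0.5% DMSO controls. Human HepaRG cells received eight-point half-log dilutions from 100 uM for 48 h.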

Assay [16] can be described thus: LTEA_HepaRG_LDH_cytotoxicity: Cytotoxicity Assessment in the Life Technologies and Expression Analysis (LTEA) Assay (AID 2283563; active means hit-call score of the fitted dose curve at least 0.9, where 1 is the maximum;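 on AC50: LDH activity released into spent culture medium as a marker of cell death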). The method in brief:
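Cells were thawed and plated for 48 h. Medium was then replaced with serum-free induction medium. Chemicals (8 half-log points, maximum 100 uM, 0.5% DMSO) were added in duplicate for 48 h, after which spent medium was assayed for LDH.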

The nature of assay [17]: ATG_XTT_Cytotoxicity: Cytotoxicity Assessment in the Attagene TRANS-FACTORIAL HepG2 Assay (AID 2283584; active means hit-call score of the fitted dose curve at least 0.9, where 1 is the maximum). The method in brief: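 Cells: human HepG2, transiently transfected with MRTU reporter constructs. Exposure 24 h. Readout: XTT, cell number. Baseline/neg ctrl DMSO; loss-of-signal scored.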
The nature of assay [18]: TOX21_p53_BLA_p2_viability: Viability Assessment in the Tox21 HCT-116 p53 Agonism Beta-lactamase Assay, Phase 2 (AID 2283591; active means hit-call score of the fitted dose curve at least 0.9, where 1 is the maximum;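 further: compound exposure lasted 16 h at 37 °C; actives lower the ATP signal meaning cytotoxicity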). The method in brief: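 HCT116 p53-bla cells, 4000/well, dosed after 5 h plating (217-fold dilution of DMSO stocks) and incubated 16 h at 37C. Viability taken as cellular ATP by CellTiter-Glo luminescence after 30 min RT; signal loss marks cytotoxicity.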

The target in assay [19] is Cellular tumor antigen p53 (Homo sapiens) (UniProt P04637). Description: TOX21_p53_BLA_p2_ratio: Tox21 HCT-116 p53 Agonism Beta-lactamase Assay, Ratio, Phase 2 (AID 2283592; active means hit-call score of the fitted dose curve at least 0.9, where 1 is the maximum). The gist of the method:
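Plated HCT116 p53-bla cells (4000/well) received compound after 5 h, then 16 h at 37C/5% CO2. CCF4-AM added, 2 h RT. Ratio of 460 to 530 nm emission taken as the p53 reporter signal.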

Read-out in assay [20]: Nuclear factor erythroid 2-related factor 2 (Homo sapiens) (UniProt Q16236)
Description: LTEA_HepaRG_NFE2L2: Life Technologies and Expression Analysis (LTEA) Assay for Nuclear factor erythroid 2-related factor 2 (NFE2L2) Transcription Factor using HepaRG (AID 2283527).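 On outcome: TaqMan qRT-PCR transcript level normalised to ACTB GAPDH and POLR2A housekeeping genes.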 Particulars: mRNA level, 48 h; actives raise or lower the signal. The gist of the method: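 HepaRG, 48 h dosing, 8-pt half-log series from 100 uM in 0.5% DMSO, duplicates. Read-out: NFE2L2 mRNA by qRT-PCR (ACTB/GAPDH/POLR2A normalization). Bidirectional curve fit vs DMSO baseline.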

Chain of Cellular tumor antigen p53 (Homo sapiens) (P04637 whole entry, looked up): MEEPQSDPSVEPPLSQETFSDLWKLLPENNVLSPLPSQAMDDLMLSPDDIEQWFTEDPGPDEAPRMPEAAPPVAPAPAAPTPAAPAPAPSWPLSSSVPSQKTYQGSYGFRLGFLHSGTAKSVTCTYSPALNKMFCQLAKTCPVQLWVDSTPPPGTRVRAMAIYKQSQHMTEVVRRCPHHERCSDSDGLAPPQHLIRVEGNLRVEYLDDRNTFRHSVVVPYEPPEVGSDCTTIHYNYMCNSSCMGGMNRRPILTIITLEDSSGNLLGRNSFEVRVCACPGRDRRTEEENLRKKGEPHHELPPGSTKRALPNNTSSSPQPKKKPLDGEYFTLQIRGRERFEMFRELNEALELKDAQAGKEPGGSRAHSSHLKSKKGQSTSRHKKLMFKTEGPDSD
Chain of Signal transducer and activator of transcription 3 (Homo sapiens) (P40763 whole entry, looked up): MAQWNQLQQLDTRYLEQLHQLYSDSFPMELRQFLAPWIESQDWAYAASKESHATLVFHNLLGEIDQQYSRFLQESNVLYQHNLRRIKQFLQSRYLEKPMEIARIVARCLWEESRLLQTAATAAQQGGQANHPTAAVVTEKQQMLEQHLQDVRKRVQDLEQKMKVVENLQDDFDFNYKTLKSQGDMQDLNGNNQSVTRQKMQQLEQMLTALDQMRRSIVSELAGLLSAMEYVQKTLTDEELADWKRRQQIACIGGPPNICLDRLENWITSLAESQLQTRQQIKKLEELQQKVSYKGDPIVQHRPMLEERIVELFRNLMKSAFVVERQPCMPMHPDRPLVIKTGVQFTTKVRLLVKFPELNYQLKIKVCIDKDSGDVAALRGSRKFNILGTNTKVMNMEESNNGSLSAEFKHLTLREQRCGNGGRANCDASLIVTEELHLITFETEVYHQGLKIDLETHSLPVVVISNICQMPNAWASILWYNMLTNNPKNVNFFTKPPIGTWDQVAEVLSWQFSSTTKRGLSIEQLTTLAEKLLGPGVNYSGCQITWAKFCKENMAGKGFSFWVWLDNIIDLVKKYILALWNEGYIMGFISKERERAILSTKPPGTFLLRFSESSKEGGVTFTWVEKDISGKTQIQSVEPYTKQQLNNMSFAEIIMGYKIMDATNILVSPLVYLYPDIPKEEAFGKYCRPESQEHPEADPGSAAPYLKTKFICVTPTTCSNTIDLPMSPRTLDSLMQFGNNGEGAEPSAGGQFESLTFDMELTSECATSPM
Chain of Nuclear factor erythroid 2-related factor 2 (Homo sapiens) (Q16236 whole entry, looked up): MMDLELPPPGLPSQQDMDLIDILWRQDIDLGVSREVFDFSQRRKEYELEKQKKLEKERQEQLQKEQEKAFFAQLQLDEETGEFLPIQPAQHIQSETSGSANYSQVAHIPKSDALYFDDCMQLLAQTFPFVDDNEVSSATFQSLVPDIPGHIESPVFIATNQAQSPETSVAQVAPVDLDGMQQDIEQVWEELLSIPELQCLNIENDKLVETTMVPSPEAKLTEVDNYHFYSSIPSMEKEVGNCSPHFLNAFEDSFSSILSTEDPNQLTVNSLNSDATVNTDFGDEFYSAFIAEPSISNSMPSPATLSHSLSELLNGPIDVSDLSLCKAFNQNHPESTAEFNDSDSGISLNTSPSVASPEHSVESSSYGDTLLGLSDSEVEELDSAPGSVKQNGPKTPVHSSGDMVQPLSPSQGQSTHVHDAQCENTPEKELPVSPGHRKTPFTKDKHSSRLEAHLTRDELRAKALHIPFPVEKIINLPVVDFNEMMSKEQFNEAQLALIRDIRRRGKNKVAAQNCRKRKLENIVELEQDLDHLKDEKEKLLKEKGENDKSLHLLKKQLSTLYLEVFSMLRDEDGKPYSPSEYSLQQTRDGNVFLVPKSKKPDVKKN

As a reminder, the AC50 is the concentration giving half of the maximal activity seen. For the compound `CC#C[C@]1(O)CC[C@H]2[C@@H]3CCC4=CC(=O)CCC4=C3[C@@H](c3ccc(N(C)C)cc3)C[C@@]21C`, the concentration at half-maximal activity (AC50) in assay [1] was 0.504 µM (active); in assay [3], 26.2 µM (active); in [5] it was 84.2 µM (active); in assay [6], 57.4 µM (active); in assay [7], 44.9 µM (active); in [8], 3.49 µM (active). Moreover, the concentration at half-maximal activity (AC50) was 83.9 µM (active) in [9]; 11.3 µM (active) in [11]; 20.4 µM (active) in assay [12]; 77.2 µM (active) in [13]; 79.8 µM (active) in assay [14]; 53.4 µM (active) in [15]. Also, the AC50 is 11.5 µM (active) in assay [16]; 45.2 µM (active) and 19.9 µM (active) in assay [19]. Moreover, the compound was classed as inactive in assay [2], in assay [4], in assay [10], in assay [17] and in assay [18].
Consider `CCN(CC)CCNc1ccc(CNC=O)c2sc3ccc(OC)cc3c(=O)c12`, for which the half-maximal activity concentration (AC50) is 44.3 µM (active) in assay [1]; 87 µM (active) in [20]; 83.4 µM (active) in assay [4]; 76 µM (active) in assay [6]; 12.5 µM (active) in assay [7]; 43.5 µM (active) in [10]. In addition, the AC50 was 12.8 µM (active) in [11]; 16.6 µM (active) in [12]; 44 µM (active) in assay [13]; 72 µM (active) in assay [14]; 30.6 µM (active) in [15]; 80.1 µM (active) in assay [16]. Moreover, the concentration at half-maximal activity (AC50) in assay [19] is 10.2 µM (active). In addition, the call in [2], in assay [3], in assay [5], in assay [8], in [9] and in assay [18] was inactive.
Regarding `COC(=O)CCCCC(=O)OC`, the result in [1], in [2], in assay [20], in [4], in [5] and in assay [6] was inactive. Further, the outcome in assay [7], in assay [8], in assay [9], in assay [10], in assay [11] and in assay [12] was inactive. The compound was classed as inactive in [13], in [14], in assay [15], in assay [16], in assay [17] and in [18]. In addition, the outcome in assay [19] was inactive.
